# Values without a mark were called inactive. The source made the active and inactive calls.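 How the source made its calls: active means activity change under -35% in any replicate well, with more than 20 beads read in that well; inactive means the rest.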
# Biological target: Caspase recruitment domain-containing protein 9 (Homo sapiens) + E3 ubiquitin-protein ligase TRIM62 (Homo sapiens) (UniProt Q9H257+Q9BVG3)
# Test: disruptors of CARD9-TRIM62 binding, primary screen, cell lysate, HEK293FT lysates, Luminex bead ELISA (AID 1259341);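 further: PE anti-Flag signal of Flag-CARD9 captured by myc-TRIM62 beads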
# Conditions: PE fluorescence, hits give low values, concentration not given here
# Chain of Caspase recruitment domain-containing protein 9 (Homo sapiens) + E3 ubiquitin-protein ligase TRIM62 (Homo sapiens) (Q9BVG3 whole entry, looked up, the tested form may be a part): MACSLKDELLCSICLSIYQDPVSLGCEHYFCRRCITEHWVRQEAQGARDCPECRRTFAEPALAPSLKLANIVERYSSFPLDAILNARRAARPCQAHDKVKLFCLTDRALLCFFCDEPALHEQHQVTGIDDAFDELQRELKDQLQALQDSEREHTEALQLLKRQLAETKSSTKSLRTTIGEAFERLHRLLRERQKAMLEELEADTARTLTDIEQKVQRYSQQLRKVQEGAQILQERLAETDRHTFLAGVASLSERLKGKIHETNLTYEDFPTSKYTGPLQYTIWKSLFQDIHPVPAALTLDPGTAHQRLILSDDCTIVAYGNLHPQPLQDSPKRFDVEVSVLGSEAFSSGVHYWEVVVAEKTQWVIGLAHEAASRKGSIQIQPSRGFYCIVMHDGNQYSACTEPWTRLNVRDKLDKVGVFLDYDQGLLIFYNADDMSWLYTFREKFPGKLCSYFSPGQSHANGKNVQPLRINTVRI
# Chain of Caspase recruitment domain-containing protein 9 (Homo sapiens) + E3 ubiquitin-protein ligase TRIM62 (Homo sapiens) (Q9H257 whole entry, looked up, the tested form may be a part): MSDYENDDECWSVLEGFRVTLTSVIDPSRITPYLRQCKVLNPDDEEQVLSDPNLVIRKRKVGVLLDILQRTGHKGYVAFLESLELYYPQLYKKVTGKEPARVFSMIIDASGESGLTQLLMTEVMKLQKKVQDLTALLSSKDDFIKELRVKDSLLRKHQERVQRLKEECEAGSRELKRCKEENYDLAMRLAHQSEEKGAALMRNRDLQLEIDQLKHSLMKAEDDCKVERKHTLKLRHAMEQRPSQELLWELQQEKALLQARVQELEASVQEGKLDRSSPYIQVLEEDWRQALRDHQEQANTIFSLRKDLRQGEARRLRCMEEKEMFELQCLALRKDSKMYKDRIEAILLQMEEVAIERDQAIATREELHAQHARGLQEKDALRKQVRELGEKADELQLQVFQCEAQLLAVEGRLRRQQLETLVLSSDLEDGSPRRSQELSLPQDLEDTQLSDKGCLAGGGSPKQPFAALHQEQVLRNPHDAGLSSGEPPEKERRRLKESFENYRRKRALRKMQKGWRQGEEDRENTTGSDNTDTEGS
row,Structure (SMILES),"activity change, negative = inhibition"
1,O=S(=O)(Nc1nc2ccc(S(=O)(=O)N3CCCCC3)cc2s1)c1ccccc1,-0.733%
2,O=C(O)c1ccccc1SC1CC(=O)N(Cc2ccccc2)C1=O (stereo not given),6.92%
3,COc1ccc(F)c(CN2C[C@H]3CC[C@@H]2CN(Cc2cscn2)C3)c1,-3.76%
4,Cc1nn2c(c1-c1ccccc1)NC(c1ccco1)=CC2c1ccco1 (stereo not given),21.4%
5,CC(=O)c1cccc(OCC(=O)N(C)CC(=O)NCc2ccco2)c1,-22.5%
6,C(=C\c1ccco1)/c1nc2ccccc2[nH]1,-9.75%
7,O=S(=O)(Nc1nc2ccccc2nc1NCc1ccco1)c1ccccc1,1.68%
8,O=S(=O)(Nc1nccs1)c1ccc(-n2cccc2)cc1,3.9%
9,O=C(CCn1cncn1)N1CCC(n2cc(-c3ccccn3)nn2)CC1,3.29%
10,Cc1ccc(-c2nnc(-c3nc(Nc4nc5ccccc5s4)c4ccccc4n3)o2)cc1,-10.3%
11,c1cn(CCc2noc(C3CCCC3)n2)c(-c2cc3n(n2)CCCNC3)n1,-12.3%
12,O=C1NC(c2ccc(Br)cc2)Nc2sc3c(c21)CCC3 (stereo not given),-3.86%
13,NC(=O)C1(N2CCCCC2)CCN(c2ccc(NC(=O)c3cccc(Cl)c3)cc2C(=O)O)CC1,-49% (active)
14,c1ccc(-c2nc(-c3ccco3)n3ccccc23)cc1,-5.09%
15,CS(=O)(=O)N1CCN(c2ccc([N+](=O)[O-])c(SCc3ccco3)c2)CC1,-5.97%
16,COCCC(=O)N1CCCC2(CCN(CCN3CCCC3)C2=O)C1 (stereo not given),-7.49%
17,COc1ccc(NC(=O)c2nc(Nc3ccccc3)c3ccccc3n2)cc1,4.26%
18,Cc1ccccc1C(=O)Nc1cnc(N2CCC(C(N)=O)(N3CCCCC3)CC2)c(C(=O)O)c1,-48.4% (active)

row,Structure (SMILES),"activity change, negative = inhibition"
1,O=[N+]([O-])c1ccc2cc[nH]c2c1,7.88%
2,CN(c1ccccc1C(=O)NCc1ccco1)S(C)(=O)=O,-3.12%
3,COc1cc(N)c(Cc2nccc3cc(OC)c(OC)cc23)cc1OC,1.93%
4,CCc1cc2c(=O)n(Cc3ccco3)c(SC)nc2s1,1.18%
5,CCc1nccn1CCC(=O)N1C[C@H](CO)C[C@H](CN2CCCC2)C1,4.55%
6,C[C@H](CO)N1C[C@H](C)[C@@H](CN(C)CC2CCCCC2)OCCCC[C@H](C)Oc2ccc(NS(=O)(=O)c3cn(C)cn3)cc2C1=O,9.05%
7,Cn1ncc2c(NNC(=O)c3cc(O)cc(O)c3)ncnc21,1.25%
8,CC(C)(C)c1ccc(-c2nc(C#N)c(NCc3ccncc3)o2)cc1,6.53%
9,Cc1ccc(Cc2cnc(N)s2)o1,18.6%
10,O=c1oc(/C=C/c2ccc([N+](=O)[O-])s2)nc2ccccc12,-7%
11,O=S(=O)(c1ccc(F)cc1)N1CN(Cc2ccco2)c2nc3ccccc3nc21,26.6%
12,O=C(Nc1nc(-c2ccco2)c(-c2ccco2)s1)c1ccc(F)cc1F,6.3%
13,O=[N+]([O-])c1c(NCCCO)cc(SCc2ccco2)c2nonc12,15.3%
14,O=C(O)c1ccccc1/C=N/NC(=O)c1cc(-c2ccco2)nc2ccccc12,-9.37%
15,Cc1ccc(N2NC(c3ccc(Br)cc3)=CCC2=O)cc1,-5.75%
16,Cc1nc(C)c(C(=O)Nc2ncc([N+](=O)[O-])s2)o1,-6.18%
17,O=C(COC(=O)CCC(=O)c1cccs1)NCc1ccco1,0.961%

# Reference: PubChem BioAssay AID1259341 (Broad Institute, 2017)
